This passage reports cytotoxicity call results from the antibiotic and cytotoxicity screens of Wong et al. (2023).

About 1,500 (3.8%) of roughly 39,000 compounds were called active. Many of the other results were omitted from the sample, so actives are more common in it than they were.

This test concerns HSkMC (human skeletal muscle cells). The experiment in a line: cytotoxicity call (relative viability < 0.9). Conditions: 10 µM.
As for `C[C@H](CO)N1C[C@H](C)[C@H](CN(C)S(C)(=O)=O)Oc2c(NS(=O)(=O)c3cn(C)cn3)cccc2C1=O`, the cytotoxicity call is “inactive”.

As for `CN1C(=O)c2cc(NC(=O)Nc3ccccc3F)ccc2OC[C@H]2O[C@@H](CC(=O)Nc3cccc(Cl)c3)CC[C@@H]21`, the cytotoxicity call is “inactive”.

As for `Cc1noc(C)c1NC(=O)Nc1ccc2c(c1)C(=O)N([C@@H](C)CO)C[C@H](C)[C@@H](CN(C)C(=O)Nc1cccc3ccccc13)OCCCC[C@H](C)O2`, the cytotoxicity call was “inactive”.

Take `COc1ccc(S(=O)(=O)Nc2ccc3c(c2)C(=O)N([C@H](C)CO)C[C@H](C)[C@H](CN(C)Cc2ccc(C(F)(F)F)cc2)OCCCC[C@H](C)O3)cc1`: the cytotoxicity call is “active”.

For the compound `C[C@H](CO)N1C[C@H](C)[C@@H](CN(C)Cc2ccc(C(F)(F)F)cc2)Oc2ccc(NC(=O)Nc3ccc(F)cc3)cc2C1=O`, the cytotoxicity call is “active”.

Regarding `c1cnc(-c2cc[nH]n2)cn1`, the cytotoxicity call is “inactive”.

Consider `C[C@@H]1CN([C@H](C)CO)C(=O)c2cc(NC(=O)Nc3ccc4c(c3)OCO4)ccc2O[C@@H](C)CCCCO[C@@H]1CN(C)Cc1ccc(Cl)c(Cl)c1`, for which the cytotoxicity call was “inactive”.

Consider `C[C@H](CO)N1C[C@H](C)[C@@H](CN(C)Cc2ccc(Cl)c(Cl)c2)OCCCC[C@H](C)Oc2ccc(NS(=O)(=O)c3ccccc3)cc2C1=O`, for which the cytotoxicity call is “inactive”.

Regarding `C[C@@H]1CN([C@H](C)CO)C(=O)Cc2cc(NC(=O)Nc3ccc(C(F)(F)F)cc3)ccc2O[C@@H]1CN(C)Cc1ccc(-c2ccccc2)cc1`, the cytotoxicity call is “active”.

With `C[C@H](CO)N1C[C@H](C)[C@H](CN(C)C(=O)Nc2cccc3ccccc23)Oc2ccc(NC(=O)Nc3ccc4c(c3)OCO4)cc2CC1=O`, the cytotoxicity call was “inactive”.

As for `O=C(CCNCCO)c1ccccc1`, the cytotoxicity call was “inactive”.

With `COc1ccc(NC(=O)Nc2ccc3c(c2)C(=O)N([C@@H](C)CO)C[C@@H](C)[C@@H](CN(C)Cc2ccc(C(F)(F)F)cc2)OCCCC[C@@H](C)O3)cc1`, the cytotoxicity call is “inactive”.

Regarding `Cc1ccc(S(=O)(=O)N(C)C[C@H]2OCCCC[C@@H](C)Oc3ccc(NC(=O)CCC(F)(F)F)cc3C(=O)N([C@H](C)CO)C[C@H]2C)cc1`, the cytotoxicity call is “inactive”.

On to `C[C@@H]1CN([C@H](C)CO)C(=O)c2cccc(NC(=O)Nc3ccc(F)cc3)c2O[C@H]1CN(C)CC1CCCCC1`, for which the cytotoxicity call was “inactive”.

As for `C[C@H](CO)N1C[C@H](C)[C@@H](CN(C)Cc2ccc(C(F)(F)F)cc2)OCCCC[C@H](C)Oc2ccc(NC(=O)Cc3ccccc3)cc2C1=O`, the cytotoxicity call was “active”.

With `Cc1noc(C)c1NC(=O)Nc1ccc2c(c1)CC(=O)N([C@H](C)CO)C[C@H](C)[C@H](CN(C)Cc1ccc(C(F)(F)F)cc1)O2`, the cytotoxicity call was “inactive”.

For `CCCN(C)C[C@H]1OCCCC[C@H](C)Oc2ccc(NS(=O)(=O)c3cn(C)cn3)cc2C(=O)N([C@H](C)CO)C[C@H]1C`, the cytotoxicity call was “inactive”.

In the case of `Cc1ccc(S(=O)(=O)Nc2ccc3c(c2)CC(=O)N([C@@H](C)CO)C[C@@H](C)[C@H](CN(C)Cc2ccc(Oc4ccccc4)cc2)O3)cc1`, the cytotoxicity call was “inactive”.

For `C[C@@H]1CCCCO[C@@H](CN(C)C(=O)Nc2cccc3ccccc23)[C@@H](C)CN([C@H](C)CO)C(=O)c2cc(NS(=O)(=O)c3cn(C)cn3)ccc2O1`, the cytotoxicity call was “inactive”.

As to `COc1ccc(CN(C)C[C@@H]2Oc3ccc(NC(=O)Nc4ccc(C(F)(F)F)cc4)cc3C(=O)N([C@H](C)CO)C[C@H]2C)cc1`, the cytotoxicity call was “active”.

Turning to `C[C@H]1CN([C@@H](C)CO)C(=O)c2cccc(NC(=O)c3cnccn3)c2O[C@@H]1CN(C)CC1CCCCC1`, the cytotoxicity call was “inactive”.

Turning to `COc1ccccc1NC(=O)N(C)C[C@H]1OCc2ccccc2-c2c(n(C)c3ccccc23)C(=O)N([C@H](C)CO)C[C@H]1C`, the cytotoxicity call is “inactive”.

In the case of `C[C@H](CO)N1C[C@H](C)[C@H](CN(C)Cc2ccc(C(F)(F)F)cc2)Oc2ccc(NC(=O)Nc3ccccc3)cc2C1=O`, the cytotoxicity call is “inactive”.

Take `COc1ccc(S(=O)(=O)N(C)C[C@H]2Oc3ccc(NC(=O)Nc4cccc5ccccc45)cc3C(=O)N([C@@H](C)CO)C[C@@H]2C)cc1`: the cytotoxicity call was “inactive”.

For the compound `Cc1noc(C)c1NC(=O)N(C)C[C@@H]1Oc2ccc(NC(=O)C3CC3)cc2CC(=O)N([C@@H](C)CO)C[C@@H]1C`, the cytotoxicity call was “inactive”.

On to `N#CC1(C#N)[C@H](c2ccccc2)[C@@H]1C(N)=O`, for which the cytotoxicity call was “inactive”.

Consider `C[C@@H](O[C@H]1OCCN(Cc2n[nH]nc2CN(C)C)[C@H]1c1ccc(F)cc1)c1cc(C(F)(F)F)cc(C(F)(F)F)c1`, for which the cytotoxicity call was “inactive”.

Turning to `Cc1noc(C)c1S(=O)(=O)Nc1ccc2c(c1)CC(=O)N([C@@H](C)CO)C[C@H](C)[C@H](CN(C)S(C)(=O)=O)O2`, the cytotoxicity call was “inactive”.

Consider `COc1ccc(S(=O)(=O)N(C)C[C@H]2OCc3cnnn3CCCC(=O)N([C@H](C)CO)C[C@@H]2C)cc1`, for which the cytotoxicity call is “inactive”.

As to `OC[C@H]1O[C@@H](Nc2ccccn2)[C@@H](O)[C@@H](O)[C@@H]1O`, the cytotoxicity call was “inactive”.

`Cc1noc(C)c1NC(=O)N(C)C[C@H]1Oc2ccc(NS(=O)(=O)c3c(C)noc3C)cc2C(=O)N([C@@H](C)CO)C[C@@H]1C`: the cytotoxicity call was “inactive”.

For the compound `COc1ccc2c3c([nH]c2c1)[C@@H](CO)N(C[C@]13CCN(CC1)C(=O)Nc1ccccc1)C(=O)Nc1ccc(cc1)F`, the cytotoxicity call is “inactive”.

Take `COc1ccc(NC(=O)Nc2ccc3c(c2)C(=O)N([C@@H](C)CO)C[C@H](C)[C@H](CN(C)C(=O)Nc2cccc4ccccc24)O3)cc1`: the cytotoxicity call was “inactive”.

In the case of `NS(=O)(=O)C#Cc1ccccc1`, the cytotoxicity call was “active”.

In the case of `COc1cccc(C#Cc2ccc([C@H]3[C@H](CO)N4C(=O)CN(S(=O)(=O)c5ccccc5C)C[C@@H]34)cc2)c1`, the cytotoxicity call is “inactive”.

Regarding `O=C1NCc2ccccc21`, the cytotoxicity call is “inactive”.

`CCc1nccn1CC(=O)N[C@H]1C[C@@H](C(=O)OC)N(C)C1`: the cytotoxicity call was “inactive”.

For `Cc1ccc(S(=O)(=O)Nc2ccc3c(c2)C(=O)N([C@H](C)CO)C[C@H](C)[C@H](CN(C)Cc2ccncc2)OCCCC[C@H](C)O3)cc1`, the cytotoxicity call was “inactive”.

Turning to `CC(C)NC(=O)Nc1ccc2c(c1)C(=O)N([C@@H](C)CO)C[C@H](C)[C@H](CN(C)S(=O)(=O)c1cccs1)O2`, the cytotoxicity call is “inactive”.

For `CCOC(=O)CCCCCCCCCCCC[C@@H]1C=CCC1`, the cytotoxicity call is “inactive”.

Consider `C[C@H]1CN([C@@H](C)CO)C(=O)Cc2cc(NC(=O)Nc3cccc(C(F)(F)F)c3)ccc2O[C@H]1CN(C)S(=O)(=O)c1ccc(Oc2ccccc2)cc1`, for which the cytotoxicity call was “inactive”.

Regarding `COc1ccc2c3c([nH]c2c1)[C@H](CO)N(Cc1ccncc1)C[C@]13CCN(CC1)Cc1ccc(cc1)-c1ccccn1`, the cytotoxicity call is “inactive”.

`C[C@@H]1CN([C@H](C)CO)C(=O)Cc2cc(NC(=O)Nc3ccc4c(c3)OCO4)ccc2O[C@@H]1CN(C)Cc1ccc(Cl)c(Cl)c1`: the cytotoxicity call is “active”.

With `Cc1noc(C)c1S(=O)(=O)N(C)C[C@@H]1OCCCC[C@@H](C)Oc2ccc(NC(=O)Nc3ccccc3)cc2C(=O)N([C@@H](C)CO)C[C@@H]1C`, the cytotoxicity call is “inactive”.

For `CC(C)NC(=O)N(C)C[C@@H]1Oc2ccc(NC(=O)Nc3ccc4c(c3)OCO4)cc2C(=O)N([C@@H](C)CO)C[C@H]1C`, the cytotoxicity call was “inactive”.

Regarding `C=CC[C@@H](CC(=O)N[C@H](CO)Cc1ccccc1)C(=O)NCCOC(=O)[C@H](CC=C)CC(=O)OC(C)(C)C`, the cytotoxicity call was “inactive”.

For the compound `C[C@@H]1CN([C@@H](C)CO)C(=O)Cc2cc(NC(=O)Nc3ccc(F)cc3)ccc2O[C@H]1CN(C)Cc1ccc(Oc2ccccc2)cc1`, the cytotoxicity call is “inactive”.

For the compound `C[C@@H]1CCCCO[C@H](CN(C)Cc2ccc(C(F)(F)F)cc2)[C@H](C)CN([C@H](C)CO)C(=O)c2cc(NC(=O)Nc3ccc(C(F)(F)F)cc3)ccc2O1`, the cytotoxicity call was “active”.

Turning to `Cc1ncc(CO)c(/C=N/O)c1O`, the cytotoxicity call was “inactive”.

As for `C=CC(C)(C)c1[nH]c2ccccc2c1C1=C(O)C(=O)C(c2c[nH]c3c(CC=C(C)C)cccc23)=C(O)C1=O`, the cytotoxicity call is “active”.

Regarding `C[C@@H]1CN([C@H](C)CO)C(=O)c2cc(-c3ccc(C(=O)N(C)C)cc3)cnc2O[C@H]1CN(C)C(=O)c1ccncc1`, the cytotoxicity call is “inactive”.

For `C[C@H](CO)N1C[C@H](C)[C@H](CN(C)Cc2ccc(C(F)(F)F)cc2)Oc2ccc(NC(=O)Nc3ccc4c(c3)OCO4)cc2CC1=O`, the cytotoxicity call is “inactive”.

As to `COc1ccc(NC(=O)Nc2ccc3c(c2)CC(=O)N([C@H](C)CO)C[C@@H](C)[C@@H](CN(C)Cc2ccc(Cl)c(Cl)c2)O3)cc1`, the cytotoxicity call was “active”.

For `C[C@H](CO)N1C[C@H](C)[C@H](CN(C)S(C)(=O)=O)Oc2c(NC(=O)CCCCCC(=O)Nc3ccccc3N)cccc2C1=O`, the cytotoxicity call was “inactive”.

`CCOc1ccc2nc(C34CC5CC(CC(C5)C3)C4)ccc2c1`: the cytotoxicity call was “inactive”.

Turning to `O=C(Cc1ccncc1)NCC[C@H]1CC[C@H](NC(=O)C2CCOCC2)[C@H](CO)O1`, the cytotoxicity call was “inactive”.

As to `C[C@@H]1CN([C@H](C)CO)C(=O)c2c(c3ccccc3n2C)-c2ccccc2CO[C@@H]1CN(C)Cc1cccc(C(F)(F)F)c1`, the cytotoxicity call was “inactive”.

For `COCC(=O)Nc1ccc2c(c1)OC[C@@H](C)N(C(=O)Cc1ccccn1)C[C@@H](C)[C@@H](OC)CN(C)C2=O`, the cytotoxicity call is “inactive”.

On to `C[C@H]1CN([C@@H](C)CO)C(=O)c2cccc(NC(=O)Nc3ccc(C(F)(F)F)cc3)c2O[C@H]1CN(C)Cc1ccc(Cl)c(Cl)c1`, for which the cytotoxicity call is “active”.

With `C[C@@H]1CCCCO[C@@H](CN(C)CC2CCCCC2)[C@@H](C)CN([C@H](C)CO)C(=O)c2cc(NC(=O)Nc3cccc4ccccc34)ccc2O1`, the cytotoxicity call is “active”.

For `Cc1cccc(C(=O)N2CCC[C@@H](Cn3cc(C(C)(C)N)nn3)C2)c1C`, the cytotoxicity call is “inactive”.

Consider `C[C@@H]1CN([C@H](C)CO)C(=O)Cc2cc(NC(=O)Cc3ccccc3)ccc2O[C@@H]1CN(C)Cc1ccc(C(F)(F)F)cc1`, for which the cytotoxicity call was “inactive”.

Take `CC(C)NC(=O)N(C)C[C@@H]1Oc2ccc(NS(=O)(=O)c3cn(C)cn3)cc2C(=O)N([C@@H](C)CO)C[C@@H]1C`: the cytotoxicity call is “inactive”.

Consider `C[C@H](CO)N1C[C@H](C)[C@@H](CN(C)C(=O)Nc2cccc3ccccc23)Oc2c(NC(=O)Nc3ccc(C(F)(F)F)cc3)cccc2C1=O`, for which the cytotoxicity call is “inactive”.

On to `C[C@@H]1CN([C@H](C)CO)C(=O)Cc2cc(NC(=O)Nc3ccc(C(F)(F)F)cc3)ccc2O[C@@H]1CN(C)Cc1ccncc1`, for which the cytotoxicity call is “inactive”.
